According to PubChem BioAssay (NCATS):
Inconclusive results are not listed. Unmarked numbers belong to inactive results. Calls follow the shape of the dose curve; as a rule, active = well fitted inhibition curve with a large enough effect; inconclusive = small, poorly fitted or top-dose-only effect; inactive = flat fitted curve, though single readings scatter.

test: qHTS to identify inhibitors of the type 1 interferon - major histocompatibility complex class I in skeletal muscle: primary screen against the NCATS Pharmaceutical Collection (AID 1347407); conditions: human skeletal muscle cells, IFN-b-induced MHC-I HiBiT luminescence, 24 h; series mostly up to 45.9 µM; activity change, negative = inhibition: at the top concentration
Outline: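 Luminescence from HiBiT-tagged endogenous HLA-B*08:01 served as the read-out of IFN-beta-induced MHC class I in CRISPR-engineered C25cl48 myoblasts. Cells received 4 ng/ml IFN-beta plus compound (high final 46 uM, […]) for 24 h.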
% is scaled to controls: 0 for no effect and ±100 for the full control effect.

Row | Compound | activity change, negative = inhibition [%]
1 | O=C(Nc1ccccc1)OCC(CN1CCCCC1)OC(=O)Nc1ccccc1 (stereo not given) | -19.8
2 | C[N+]1(C)CCC(=C(c2ccccc2)c2ccccc2)CC1 | -6.49
3 | O=C(NC1CCN(CCc2c[nH]c3ccccc23)CC1)c1ccccc1 | 0.841
4 | COc1cc(C)nc(-n2nc(C)cc2OC)n1 | -13.4
5 | CC(C)(Cc1c[nH]c2ccccc12)NCC(O)COc1ccccc1C#N (stereo not given) | -13.9
6 | Cc1c[nH]c2ccccc12 | 2.71
7 | CC(=O)OC[C@H]1O[C@@H](n2ncc(=O)[nH]c2=O)[C@H](OC(C)=O)[C@@H]1OC(C)=O | -13.3
8 | O=C(NCCc1c[nH]c2ccccc12)c1cccnc1 | -1.75
9 | Nc1ccc(C(=O)NCC(=O)O)cc1 | 3.3
10 | CC(=O)Nc1ccc(S(=O)(=O)Nc2ccc([N+](=O)[O-])cc2)cc1 | -3.27
11 | CCCc1ncc(C[n+]2ccccc2C)c(N)n1 | -3.73
12 | CN(C)CCC[C@@]1(c2ccc(F)cc2)OCc2cc(C#N)ccc21 | -1.7
13 | CN(CCCN1c2ccccc2CCc2ccccc21)CC(=O)c1ccc(Cl)cc1 | 10.4
14 | COc1ccccc1N1CCN(CCCCNC(=O)c2ccc(-c3ccc(C(C)=O)cc3)cc2)CC1 | -18.1
15 | NCc1ccccc1Sc1ccccc1CO | -22
16 | Cc1cccc(C)c1NC(=O)CN1CCCCCC1 | 0.0781
17 | COc1cc(C(=S)N2CCOCC2)ccc1O | -6.84
18 | N#CCC(=O)NN | -29
19 | CC(C(=O)O)c1cccc(Oc2ccccc2)c1 (stereo not given) | -15.3
20 | COc1cc([C@H]2Oc3cc([C@H]4Oc5cc(O)cc(O)c5C(=O)[C@@H]4O)ccc3O[C@@H]2CO)ccc1O | -15.9
